Measurements: article PMC4336329 (PLoS ONE, 2015)
Out of some 310,000 compounds screened, about 14,000 (4.5%) showed an effect of 50% or more. Effects have a minus sign here. Only a selection was taken, and strong results are over-represented in it overall.

molecular target: human ether-à-go-go-related gene (hERG) potassium channel (human, UniProt Q12809); test: primary screen, population patch clamp on CHO cells stably expressing hERG; higher = less effect of the substance
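Also: peak tail current of the secondary pulse compared with the same well before compound.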

Sequence of human ether-à-go-go-related gene (hERG) potassium channel (Q12809 whole entry, looked up): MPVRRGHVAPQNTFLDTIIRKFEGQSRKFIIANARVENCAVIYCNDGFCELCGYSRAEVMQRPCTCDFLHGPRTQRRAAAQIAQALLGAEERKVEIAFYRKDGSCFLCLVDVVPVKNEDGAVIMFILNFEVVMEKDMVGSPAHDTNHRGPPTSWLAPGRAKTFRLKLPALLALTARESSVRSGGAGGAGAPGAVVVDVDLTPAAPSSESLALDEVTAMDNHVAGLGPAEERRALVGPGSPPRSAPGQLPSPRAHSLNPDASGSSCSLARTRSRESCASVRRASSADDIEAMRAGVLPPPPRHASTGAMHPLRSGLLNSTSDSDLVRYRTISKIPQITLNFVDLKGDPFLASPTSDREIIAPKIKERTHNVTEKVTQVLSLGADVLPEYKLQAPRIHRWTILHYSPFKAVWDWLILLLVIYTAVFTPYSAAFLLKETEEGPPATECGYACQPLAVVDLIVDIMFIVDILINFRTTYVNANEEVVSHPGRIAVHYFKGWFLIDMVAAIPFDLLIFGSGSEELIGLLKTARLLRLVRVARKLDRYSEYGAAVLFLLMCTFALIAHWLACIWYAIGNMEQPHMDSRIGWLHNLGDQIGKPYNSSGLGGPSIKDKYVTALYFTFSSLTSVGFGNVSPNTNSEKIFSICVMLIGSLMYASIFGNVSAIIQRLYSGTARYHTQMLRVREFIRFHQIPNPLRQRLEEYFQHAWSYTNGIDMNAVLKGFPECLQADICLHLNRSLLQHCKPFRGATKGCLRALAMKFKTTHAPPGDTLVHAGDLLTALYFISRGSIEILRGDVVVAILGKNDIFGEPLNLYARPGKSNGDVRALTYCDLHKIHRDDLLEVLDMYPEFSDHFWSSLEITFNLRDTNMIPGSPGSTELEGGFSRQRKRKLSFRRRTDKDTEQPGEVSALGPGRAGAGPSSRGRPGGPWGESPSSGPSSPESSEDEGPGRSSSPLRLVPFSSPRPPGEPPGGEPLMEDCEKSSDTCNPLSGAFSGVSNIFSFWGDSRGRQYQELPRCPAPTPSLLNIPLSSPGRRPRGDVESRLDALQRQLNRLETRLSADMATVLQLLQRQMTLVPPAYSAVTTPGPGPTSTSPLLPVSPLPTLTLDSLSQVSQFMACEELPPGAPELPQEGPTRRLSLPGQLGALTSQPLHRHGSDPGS

Compound	hERG current change (%, negative = inhibition) at 10uM
Cc1ccc(CNCCc2ccccc2F)cc1.Cl	-31.8%
Cc1ccc(C(C)C)c(OCCOCCN2CCNCC2)c1.O=C(O)C(=O)O	-3.95%
CC(=O)N1CCN(C(=O)c2ccc(-c3cccc(C(F)(F)F)c3)o2)CC1	-53.5%
Cc1ccccc1CSc1nnc(-c2cccs2)n1Cc1ccco1	-41.7%
Cc1cc(=O)n2nc(N3CCC(C(=O)N4CCN(c5ccccc5)CC4)CC3)sc2n1	-11.9%
O=C(O)c1ccc(NC(=O)C2CCCCC2)cc1	-7.8%
CCOC(=O)N/N=C/C=C/c1ccccc1	1.98%
CC1(C)CC(=O)c2sc(NC(=O)c3ccccc3)nc2C1	2.82%
COc1ccc(C(=O)N/C(=C\c2ccc([N+](=O)[O-])cc2)C(=O)NC(CCSC)C(=O)O)cc1 (stereo not drawn)	9.2%
OCC1(Cc2ccccc2C(F)(F)F)CCN(Cc2ccncc2)CC1	-13.8%
O=C(/C=C/c1ccc(Cl)c([N+](=O)[O-])c1)Nc1cccnc1	-17.3%
O=C(C1CCCN(c2ncnc3c2nc2n3CCCCC2)C1)N1CCN(c2ccccc2)CC1 (stereo not drawn)	-74%
COc1ccc2c(c1)CCc1c(C(=O)Nc3c(C)n(C)n(-c4ccccc4)c3=O)noc1-2	4.63%
Cc1ccsc1C(=O)NCC(C)(C)N1CCOCC1	-9.41%
COc1cc(C(=O)OCC(=O)N2CCCCC2C)ccc1OCc1c(C)noc1C (stereo not drawn)	6.3%
c1coc(-c2nnc(SCc3cn4ccccc4n3)o2)c1	-29.7%
CCn1cc(CN2CCC(C(=O)Nc3cccc(-c4cccc(Cl)c4)c3)CC2)cn1	-67.9%
CC(C)C(C(=O)NC(C)(C)C)N(CCN1CCOCC1)C(=O)CNS(=O)(=O)c1ccccc1 (stereo not drawn)	0.875%
COC(=O)Cn1c(CN2CCOCC2)nc2c1c(=O)[nH]c(=O)n2C	3.43%
O=C(CN1CCN(c2ccccc2F)CC1)c1ccc(O)c(O)c1	-70.7%
O=C(NC1CCCc2ccccc21)c1cncc(Br)c1 (stereo not drawn)	8.69%
O=C(Nc1cccnc1)c1cccc(S(=O)(=O)N2CCc3ccccc32)c1	11%
Cc1noc(C)c1CSc1nnc(-c2ccccc2)n1Cc1ccco1	-21.9%

Compound	hERG current change (%, negative = inhibition) at 10uM
COc1ccccc1NC(=O)c1ccc(S(=O)(=O)N(C)c2ccccc2)cc1	-3.47%
COc1ccc(C(=O)N2CCN(c3ccccn3)CC2)cc1	3.55%
c1ccc(-c2cn(C[C@H]3CC[C@@H]([C@@H]4CC[C@H](Cn5cc(-c6ccccn6)nn5)O4)O3)nn2)nc1	-6.73%
O=C(c1cccc(Br)c1)N1CCN(c2cnn(-c3ccccc3)c(=O)c2Cl)CC1	-47.4%
CCN(CC)CCCN(C(=O)c1ccccc1F)c1nc(-c2ccc(OC)cc2)cs1	-71.4%
CC(C)n1cc(CN2CCC(C(=O)Nc3ccc(Oc4ccccc4F)cc3)CC2)cn1	-76.1%
Cc1ccn2cc(-c3cnoc3C)nc2c1	6.49%
O=[N+]([O-])c1cc(N=Nc2ccc3ccccc3c2)ccc1O	12.8%
CC(C)(C)C(=O)N1CCN(c2ccc([N+](=O)[O-])cc2-n2cccc2)CC1	-26.3%
CC(C)CCN1CCN(Cc2cc3ccccc3[nH]2)CC1CCO (stereo not drawn)	-22.4%
O=C(O)c1ccc([N+](=O)[O-])c2c1C(=O)c1ccccc1C2=O	23.5%
CC(=O)Nc1ccc(Nc2cc(C)nc3ccccc23)cc1	-7.21%
Cc1ccc(C(C(=O)NC2CCCC2)N(Cc2ccc3c(c2)OCO3)C(=O)c2snc(C(N)=O)c2N)cc1 (stereo not drawn)	10.7%
Br.O=C(CN1C2=NCCN2c2ccccc21)c1cccs1	-31.3%
CCCCN(C)C1CCN(C(=S)Nc2cccc(SC)c2)CC1	-59.8%
Cc1ccc2c(CN3CCN(S(=O)(=O)/C=C/c4ccccc4)CC3)cc(=O)oc2c1	-72.4%
COC(C(=O)Nc1cccc([N+](=O)[O-])c1)c1ccccc1 (stereo not drawn)	1.56%
COc1ccc2c(c1OC)C(=O)N(c1ccc(O)cc1)C2=O	13.4%
Cc1ccc(N(CC(=O)NCC(O)c2ccccc2)S(=O)(=O)c2ccc(C)cc2)cc1 (stereo not drawn)	-65.9%
Cc1nn2cc(-c3ccc(Cl)cc3)cnc2c1Br	10.3%
CCOC(=O)c1oc2cc(O)c(CC)cc2c(=O)c1-c1cscn1	2.56%
CC(=O)NC1CC2CCCC(C1)N2C(=O)Nc1ccc(Cl)c(C(F)(F)F)c1 (stereo not drawn)	-3.34%
O=C(NCC1CC1)Nc1ccccc1F	18.8%

Compound	hERG current change (%, negative = inhibition) at 10uM
CC(C(=O)c1ccc(-c2ccccc2)cc1)[n+]1ccccc1.[Br-] (stereo not drawn)	2.72%
N#Cc1ccc(NC(=S)NC(=O)CCc2ccc(S(=O)(=O)N3CCOCC3)cc2)cc1	0.205%
CCCCC(=O)Nc1ccc(NC(=O)c2ccco2)cn1	10.1%
CN(C)c1ccc(N/C=C/C(=O)C(C)(C)C)cc1	15.9%
CC1CCc2sc(C(=O)NC3CCN(Cc4ccccc4)CC3)cc2C1 (stereo not drawn)	-54.1%
CCN1CCN(CCCNC(=O)c2cc3cc4ccc(OC)cc4nc3o2)CC1	-17.1%
Cc1ccc(N2CCN(S(=O)(=O)c3ccc4oc(=O)ccc4c3)CC2)cc1Cl	3.42%
Cc1cc(N2CCN(S(=O)(=O)c3ccc(Cl)c(Cl)c3)CC2)c2ccccc2n1	-45.3%
Cc1ccc(Nc2nc(NCCO)c3ccccc3n2)cc1C.Cl	-52.4%
CC(/C=C/c1ccco1)=N/NC(=O)OC(C)(C)C	3.46%
O=C(Cn1ccc2ccccc2c1=O)N1CCN(Cc2ccc3c(c2)OCO3)CC1	-14.8%
c1ccc(CSc2nnc(-c3ccco3)n2Cc2ccco2)cc1	-34.6%
CN(C)S(=O)(=O)c1cccc(-c2nn(-c3ccccc3)cc2/C=C2\SC(=S)NC2=O)c1	20.1%
COC(=O)c1ccc(CN2CCCC(C(=O)Nc3cccc(-n4cnnn4)c3)C2)cc1 (stereo not drawn)	-47.7%
Cc1sc2ncnc(N(C)Cc3cccs3)c2c1C	-53%
CCOC(=O)N1CCN(C(=O)CSc2nc3c([nH]c4ccccc43)c(=O)n2CC)CC1	-13.8%
O=C(NCCc1ccc(Cl)cc1)C1CCN(S(=O)(=O)N2CCCCC2)CC1	-5.98%
O=C(CC1(c2ccc(Cl)cc2)C2CC3CC(C2)CC1C3)NCCO (stereo not drawn)	-7.17%
COc1ccc(CCNC(=O)c2ccc3nc(-c4ccco4)c(-c4ccco4)nc3c2)cc1OC	-0.346%
COc1ccc(C2C(C(C)=O)=C(O)C(=O)N2CCc2c[nH]c3ccccc23)cc1 (stereo not drawn)	13.7%
CCCc1cc(=O)[nH]c(SC/C=C/c2ccccc2)n1	9.33%
CC(=O)NCCc1ccc(S(=O)(=O)Nc2ccc3c(c2)OCCO3)cc1	12.3%
COCCn1c(=S)[nH]c2ccccc21	28.7%

Compound	hERG current change (%, negative = inhibition) at 10uM
Cc1nc2ccccc2nc1Nc1cccc(Cl)c1	9.24%
CC(C)Cn1c(N)c(C(=O)COC(=O)COc2cccc(C(F)(F)F)c2)c(=O)n(C)c1=O	-50.9%
CCOc1ccc(S(=O)(=O)NCCC(=O)OCC(=O)Nc2cc(C)on2)cc1	-44.1%
COc1ccccc1-c1cc(C(=O)Nc2cc(C)nn2-c2ccccc2)no1	17%
COC(=O)Nc1ccc(S(=O)(=O)N2CCCCC2)cc1	-4.21%
OCCN1CCOCCOc2ccccc2OCCOCC1	1.57%
Cc1ccccc1Cn1c(CN2CCN(C(=O)c3ccco3)CC2)nc2c1c(=O)n(C)c(=O)n2C	-45%
COC(=O)C1Cc2c([nH]c3ccccc23)CN1 (stereo not drawn)	1.45%
COC(=O)C1=C(C)N(Cc2ccccc2)C(=NCCc2cccnc2)N[C@H]1c1ccccc1	-63%
O=C(Nc1cc(S(=O)(=O)N2CCCCC2)ccc1Oc1ccccc1)C1=COCCO1	-10.6%
CCCCC(NC(=O)Cc1c(C)c2cc3c(-c4ccccc4)coc3c(C)c2oc1=O)C(=O)O (stereo not drawn)	13.2%
COc1cc(S(=O)(=O)N2CCCCC2)ccc1NC(=O)c1ccncc1	-30.8%
COc1ccc(N(C)S(=O)(=O)c2ccc(Cl)c(C(=O)NCC(C)(C)N3CCOCC3)c2)cc1	-41.5%
O=[N+]([O-])c1cc(-n2cnnn2)ccc1N1CCC(Cc2ccccc2)CC1	-54.9%
Cc1ccc(S(=O)(=O)N(Cc2cccc(C(F)(F)F)c2)C(=O)N2CCN(C)CC2)cc1	10.3%
CCc1c(C)nc(SCC(=O)Nc2cccc(Br)c2)[nH]c1=O	16.3%
Cc1ncc(CN2CCCC(C(=O)Nc3ccc(-n4ccnc4C)cc3)C2)cn1 (stereo not drawn)	12.8%
COc1ccc(C(=O)N2CCCC2)cc1	-2.88%
CC1CCN(C2CC(=O)N(c3ccccc3)C2=O)CC1 (stereo not drawn)	8.4%
O=C(O)CCCCn1c(SCc2cc(=O)n3cc(Cl)ccc3n2)nc2ccsc2c1=O	2.87%
Cc1cccc(CCN2C(Nc3ccccc3)=NC[C@@H]2CC(C)C)c1	-67.5%
